# Measured values from PubChem BioAssay AID1159580 (chemical genetic matrix, 2015).
# Several values for one entry are separate records, joined by “and”; a condition that tells them apart may be missing. Equal entries are not always repeated. Out of some 5,500 compounds screened, about 2,000 (36%) were called active. Roughly 18% stayed inconclusive and do not appear here. Some of the results follow. Values without a mark were called inactive. Cut-off read from the data, not from the text of the source: active = normalized growth mostly below about 0.91 (no sharp cut-off); inconclusive = no clear call, values can overlap the other calls; inactive = mostly above about 0.92.
# Experiment: chemical genetic growth profiling, strain panel (AID 1159580);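 note: tested at 20 µM; growth read once vehicle control cultures reached saturation at 30 °C; 1 = growth at the plate median or of vehicle wells; lower values mean less growth of the strain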
# Details: S. cerevisiae deletion strains, growth OD
compound,measurement,setting,value
Clc1ccc(C(c2ccccc2Cl)C(Cl)Cl)cc1 (centres undefined),normalized growth,"locus YAL013W, strain DEP1, active compounds read low",0.997
same,normalized growth,"locus YAL021C, strain ccr4, active compounds read low",1.07
same,normalized growth,"locus YAL026C, strain drs2, active compounds read low",0.943
same,normalized growth,"locus YAL030W, strain snc1, active compounds read low",0.94
same,normalized growth,"locus YAL040C, strain CLN3, active compounds read low",1
same,normalized growth,"locus YBL061C, strain skt5, active compounds read low",0.948
same,normalized growth,"locus YBR009C, strain hhf1, active compounds read low",0.928
same,normalized growth,"locus YBR021W, strain FUR4, active compounds read low",0.949
same,normalized growth,"locus YBR023C, strain chs3, active compounds read low",0.973
same,normalized growth,"locus YBR171W, strain sec66, active compounds read low",0.941
same,normalized growth,"locus YBR229C, strain ROT2, active compounds read low",0.998
same,normalized growth,"locus YBR231C, strain swc5, active compounds read low",0.964
same,normalized growth,"locus YBR279W, strain paf1, active compounds read low",0.987
same,normalized growth,"locus YCL011C, strain gbp2, active compounds read low",0.918
same,normalized growth,"locus YCL016C, strain dcc1, active compounds read low",0.97
same,normalized growth,"locus YCL029C, strain bik1, active compounds read low",0.986
same,normalized growth,"locus YCL061C, strain MRC1 (second series), active compounds read low",1.01
same,normalized growth,"locus YCL061C, strain MRC1, active compounds read low",0.907 (active)
same,normalized growth,"locus YCL069W, strain vba3, active compounds read low",0.982
same,normalized growth,"locus YCR088W, strain abp1, active compounds read low",0.988
same,normalized growth,"locus YDL005C, strain med2, active compounds read low",0.967
same,normalized growth,"locus YDL035C, strain GPR1, active compounds read low",1
same,normalized growth,"locus YDL040C, strain nat1, active compounds read low",0.989
same,normalized growth,"locus YDL074C, strain BRE1, active compounds read low",0.956
same,normalized growth,"locus YDL101C, strain DUN1, active compounds read low",1
same,normalized growth,"locus YDL134C, strain PPH21, active compounds read low",0.993
same,normalized growth,"locus YDL185W, strain tfp1, active compounds read low",0.984
same,normalized growth,"locus YDL192W, strain arf1, active compounds read low",0.989
same,normalized growth,"locus YDR001C, strain nth1, active compounds read low",0.981
same,normalized growth,"locus YDR069C, strain doa4, active compounds read low",0.915
same,normalized growth,"locus YDR101C, strain arx1, active compounds read low",0.987
same,normalized growth,"locus YDR137W, strain rgp1, active compounds read low",0.932
same,normalized growth,"locus YDR150W, strain NUM1, active compounds read low",1.02
same,normalized growth,"locus YDR159W, strain sac3, active compounds read low",1
same,normalized growth,"locus YDR162C, strain NBP2, active compounds read low",1.02
same,normalized growth,"locus YDR195W, strain ref2",1.06
same,normalized growth,"locus YDR297W, strain sur2, active compounds read low",0.956
same,normalized growth,"locus YDR318W, strain mcm21, active compounds read low",0.985
same,normalized growth,"locus YDR334W, strain swr1, active compounds read low",0.962
same,normalized growth,"locus YDR335W, strain msn5, active compounds read low",0.967
same,normalized growth,"locus YDR363W, strain ESC2, active compounds read low",1.01
same,normalized growth,"locus YDR388W, active compounds read low",0.991
same,normalized growth,"locus YDR392W, strain spt3, active compounds read low",0.869
same,normalized growth,"locus YDR502C, strain sam2, active compounds read low",0.984
same,normalized growth,"locus YEL003W, strain gim4, active compounds read low",0.969
same,normalized growth,"locus YEL037C, strain rad23, active compounds read low",0.983
same,normalized growth,"locus YEL061C, strain CIN8 (second series), active compounds read low",0.984
same,normalized growth,"locus YEL061C, strain CIN8, active compounds read low",1
same,normalized growth,"locus YER002W, strain NOP16, active compounds read low",1.12 [resistant] (active)
same,normalized growth,"locus YER015W, strain faa2, active compounds read low",0.978
same,normalized growth,"locus YER016W, strain bim1, active compounds read low",1.02
same,normalized growth,"locus YER110C, active compounds read low",0.986
same,normalized growth,"locus YER111C, strain swi4, active compounds read low",0.986
same,normalized growth,"locus YER155C, strain BEM2 (second series), active compounds read low",0.96
same,normalized growth,"locus YER155C, strain BEM2, active compounds read low",0.994
same,normalized growth,"locus YER167W, strain BCK2, active compounds read low",1
same,normalized growth,"locus YFR010W, strain ubp6, active compounds read low",0.942
same,normalized growth,"locus YGL078C, strain dbp3, active compounds read low",0.99
same,normalized growth,"locus YGL086W, strain mad1, active compounds read low",0.981
same,normalized growth,"locus YGL167C, strain pmr1, active compounds read low",0.972
same,normalized growth,"locus YGL173C, strain kem1, active compounds read low",0.936
same,normalized growth,"locus YGL227W, strain vid30, active compounds read low",0.987
same,normalized growth,"locus YGL240W, strain doc1, active compounds read low",0.925
same,normalized growth,"locus YGL248W, strain PDE1, active compounds read low",0.993
same,normalized growth,"locus YGL253W, strain hxk2, active compounds read low",0.977
same,normalized growth,"locus YGR078C, strain PAC10, active compounds read low",0.987 and 0.999
same,normalized growth,"locus YGR135W, strain pre9, active compounds read low",0.968
same,normalized growth,"locus YGR229C, strain SMI1, active compounds read low",0.978 and 1.01
same,normalized growth,"locus YGR252W, strain gcn5, active compounds read low",0.874
same,normalized growth,"locus YHR013C, strain ard1, active compounds read low",1.11
same,normalized growth,"locus YHR027C, strain rpn1, active compounds read low",0.982
same,normalized growth,"locus YHR030C, strain SLT2, active compounds read low",0.985 and 0.893
same,normalized growth,"locus YHR079C, strain IRE1 (second series), active compounds read low",0.983
same,normalized growth,"locus YHR079C, strain IRE1, active compounds read low",0.947
same,normalized growth,"locus YHR094C, strain hxt1, active compounds read low",0.992
same,normalized growth,"locus YHR129C, strain ARP1, active compounds read low",1
same,normalized growth,"locus YHR142W, strain chs7, active compounds read low",0.919
same,normalized growth,"locus YHR200W, strain rpn10, active compounds read low",0.98
same,normalized growth,"locus YIL066C, strain RNR3, active compounds read low",0.963
same,normalized growth,"locus YIL073C, strain SPO22, active compounds read low",0.952
same,normalized growth,"locus YIL125W, strain kgd1, active compounds read low",0.998
same,normalized growth,"locus YIR030C, strain dcg1, active compounds read low",0.99
same,normalized growth,"locus YJL092W, strain hpr5, active compounds read low",0.961
same,normalized growth,"locus YJL095W, strain BCK1 (second series), active compounds read low",0.973
same,normalized growth,"locus YJL095W, strain BCK1, active compounds read low",1 and 0.933
same,normalized growth,"locus YJL115W, strain asf1, active compounds read low",0.976
same,normalized growth,"locus YJL129C, strain trk1, active compounds read low",0.828 (active)
same,normalized growth,"locus YJL134W, strain LCB3, active compounds read low",1
same,normalized growth,"locus YJL154C, strain vps35, active compounds read low",0.978
same,normalized growth,"locus YJL164C, strain tpk1, active compounds read low",0.95
same,normalized growth,"locus YJL166W, strain qcr8, active compounds read low",0.825 (active)
same,normalized growth,"locus YJL168C, strain set2, active compounds read low",0.988
same,normalized growth,"locus YJL187C, strain SWE1 (second series), active compounds read low",0.997
same,normalized growth,"locus YJR043C, strain POL32, active compounds read low",1
